The values that follow come from PubChem BioAssay (NCI).

About 83,000 compounds went through this panel and 20% of them were active in at least one assay; those are over-represented in the sample as a whole.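 The endpoint reported here, percent growth, reads 100 for growth as untreated, 0 for no net growth and -100 for all cells dead.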 A number with no mark means an inactive call. Calls of active or inactive are those of the source.

The subject of this experiment is MCF7 breast. In words: NCI-60 one-dose screen, 48 h (100 = growth as untreated, 0 = no growth, -100 = all killed). The settings on record: 10 µM unless noted. The procedure:
Growth inhibition of the MCF7 human tumor cell line is measured as a screen for anti-cancer activity. Cells are grown in 96 well plates and exposed to the test compound for 48 hours. Compounds are tested at a single concentration, which is 10^-5 M for most compounds. The reported endpoint is percent growth (GI% or GIPRCNT), where numbers from 0 - 100% represent growth inhibition, and numbers from -100% - 0 represent cell death. For example, a value of 40 represents 60% growth inhibition. A value of 0 means no net growth occurred over the course of the experiment. A value of -40 indicates 40% of cells at the beginning of the experiment died by the end of the experiment. A value of -100 means all cells are dead at the end of the experiment.
NCI-60 Human Tumor Cell Lines Screen was performed using the standard one-dose NCI protocol, which is described in more detail at https://dtp.cancer.gov/discovery_development/nci-60/default.htm.
Compounds with GIPRCNT values below 10 were considered active. Activity score was based on GIPRCNT using the following formula: […]
Score is 0 for GIPRCNT values of 100 or above, 50 for GIPRCNT values of 0, and 100 for GIPRCNT values of -100.
On to `COc1ccc(/C=C2\C(=O)N=C3N2NC(c2cc(Br)ccc2O)C=C(C)N3c2ccccc2)cc1` (stereo not given), for which the growth is 83.7%. In the case of `CC(C)c1ccc(NC(=O)Nc2ccc(NC(=O)CCCC(=O)NOCc3ccccc3)cc2)cc1` it was 80.2%; in that of `O=C(CSc1nc(-c2ccccc2)[nH]c1S(=O)(=O)c1ccccc1)NC1CC1`, 65.2%. Take `CC(=O)Nc1nc2ccc(NS(=O)(=O)c3cccc4c(N(C)C)cccc34)cc2[nH]1`: the growth is 22.4%. Take `CCOC(=O)c1c(C)c2c(n1C)CSc1cc(C(=O)c3ccccc3)c(=O)[nH]c1-2`: the growth was 90.6% [100 µM].

As for `CCCCCCCCCCCCCCCC(N)c1ccccc1` (stereo not given), the growth is -67.3% (active). With `COC(=O)CCC(=O)C(=O)OC` the figure was 49.8% [10 mM]. Turning to `O=C1c2cccc3cccc(c23)C(=O)N1N1C(=O)c2cccc3c(N4CCOCC4)ccc(c23)C1=O`, the growth is 94.9%. With `C=CCn1cc(-c2nc3ccccc3s2)c2cc(-c3ccc4c5c(cccc35)C(=O)N(N)C4=O)ccc21` the figure was 75.2%. In the case of `N#Cc1cccc(NC(=O)c2oc3ccccc3c2-c2cnn(-c3ccccc3)c2)c1` it was 57.3% [50 µM].

Regarding `COc1ccc(Cc2cc(-c3ccccc3)nn(Cc3ccccc3)c2=O)cc1OC`, the growth was 19.9%. As for `Cc1nn(-c2ccccc2)c(Oc2ccccn2)c1-c1nc2ccccc2s1`, the growth is 84%. With `CCOC(=O)/C=C1\S/C(=N\Nc2cc(=O)[nH]c3ccc(Cl)cc23)N(c2ccccc2)C1=O` the figure was 34.3%; with `COc1ccc2c(O)c(/C=C3\N=Nc4ncccc43)oc2c1C[C@H]1CCNC[C@H]1F`, 2.59% (active); with `CO[C@]12C=C/C(=C(/C(=O)OCc3cccnc3)C(=O)CCCCCCCC[C@@]3(OC)C=C/C(=C(/C(=O)OCc4cccnc4)C(=O)CCCCCCCC1)O3)O2`, 18.5%.

As to `CCN(CC)CCNC(=O)c1cn2ncnc(Oc3ccc(NC(=O)Nc4ccc(Cl)c(C(F)(F)F)c4)c(F)c3)c2c1C`, the growth was -65% (active). With `CCO/C=N/C1=C(C#N)C(c2ccc(OC)cc2)c2sc3c(F)cccc3c2O1` (stereo not given) the figure was 12.9%; with `CCn1c(SCC(=O)c2ccc(Br)cc2)nnc1-c1ccncc1`, 92.6%; with `N#CCSc1nnc2n(Cc3ccccc3)c(=O)c3c4c(sc3n12)CCCC4`, 98.9%.

Regarding `CCCCCCCCCCCCCCCCCCOc1ccccc1CC(=O)OCC[N+]1(C)CCCC1`, the growth is 32.3%. With `CCOc1nc(-c2ccccc2)cc2c(O)c(C(=O)NN)[nH]c(=O)c12`, the growth was 127%. In the case of `C=CC(=O)NCc1ccc(Nc2nccc(-c3ccc(N4CCCC4)c(C#N)c3)n2)cc1`, the growth is 14.3%.

With `O=C(Nc1ncc(Cc2ccc(Cl)c(C(F)(F)F)c2)s1)c1ccc2nnsc2c1`, the growth is 20.4%. Consider `O=C1N[C@@H]2NC(=[N+]3CCOCC3)N[C@@H]2N1`, for which the growth was 95.9%. In the case of `O=C(/C=C/c1ccccc1)c1cccc(OCCCOc2cccc(C(=O)/C=C/c3ccccc3)c2)c1` it was 11.3%; in that of `S=C(Nc1ccc(-c2nc(N3CCOCC3)c3cccn3n2)cc1)Nc1cccnc1`, 20.4%; in that of `Cc1ccc(/C=N/Nc2nc(Nc3ccccc3)nc(-n3nc(C)cc3C)n2)cc1`, 16.4%. With `COc1cc(-c2nc(SCCC(C)C)nc(Nc3ccccc3Cl)c2C#N)cc(OC)c1OC` the figure was 85.7%. On to `Cc1cccc(Cl)c1NC(=O)c1ccc2nc(NC(=O)NCCN(C)C)sc2c1`, for which the growth is 48.9%.

Regarding `CN1CCN(c2ccc(C(=O)Nc3cccc(C#Cc4cccc5[nH]nc(N)c45)c3)cc2C(F)(F)F)CC1`, the growth is -71.6% (active). In the case of `O=C(c1ccccc1)C1C(=O)N2C(=S)N(c3ccccc3)C(=O)C2C1c1ccc(Cl)cc1` (stereo not given) it was 65.2%; in that of `O=C(O)/C(=C\c1ccc(Cl)cc1)c1ccc(Cl)cc1`, 92.9%; in that of `COc1cc(-c2cc(-c3cccs3)c(C#N)c(N3CCOCC3)n2)cc(OC)c1OC`, 61.9%. Take `N#Cc1c(N)nnn1Cc1cc(=O)oc2c1ccc1ccccc12`: the growth was 92.6%. In the case of `CS(=O)(=O)Nc1cc(-c2ccc3ncnc(Nc4c(Cl)ccc5c4OCO5)c3c2)cnc1Cl` it was 0.196% (active). Consider `CN(C)CCCn1c2c(c3ncccc3c1=O)C(=O)c1ccccc1-2`, for which the growth was 11.8%. On to `C[C@]12CC[C@@H]3c4ccc(O)c([N+](=O)[O-])c4CC[C@H]3[C@@H]1CCC2=O`, for which the growth is 112%.

For `Cc1nc2c(=O)[nH]c(SCC(=O)Nc3cccc(F)c3)nc2[nH]c1=O`, the growth is 92.7%. In the case of `CN1CCN(Cc2ccc(NC(=O)c3cncc(C#Cc4cnc(N)c5ccccc45)c3)cc2C(F)(F)F)CC1`, the growth is -76.8% (active). In the case of `Cc1nc2sc(C(=O)Nc3cccc(Cl)c3C)c(N)c2cc1C(=O)c1ccccc1` it was 11.1%.
